# Results as given in PubChem BioAssay AID1345085 (National Center for Advancing Translational Sciences (NCATS), 2018).
# Results filed as inconclusive are left out. Unmarked numbers belong to inactive results. The source made the active and inactive calls. The call rests on the fitted dose curve; in most records, active means well fitted cell-killing curve with a large enough effect; inconclusive means small, poorly fitted or top-dose-only effect, or effect the other way; inactive means no such curve, though single readings can be large or run the other way. *1 amine or outer side, *2 acyl side, *3 side chain or, on linkers, in order; H or OH if unused. Where a SMILES comes first, the peptide text is derived from it. Bridges are numbered along the chain shown (N, C = ends). Roman numbers before positions name the chains, in order. [ ]: non-standard residue; d: D form. Actinocin(9to1) = Cc1c2oc3c(C)ccc(C(=O)[*:1])c3nc-2c(C(=O)[*:2])c(N)c1=O; NMeV = CN[C@H](C(=O)O)C(C)C; Sar = CNCC(=O)O
# System: C33A
# Experiment: Confirmatory qHTS for gynecologic anti-cancer compounds from libraries of approved drugs and bioactive compounds; further: nearly all actives have a fitted effect of over 55% in size
# Conditions: gynecologic cancer cell panel viability, ATPlite luminescence, 48 h; series mostly up to 57.6 µM; activity change, negative = viability loss: at the top concentration
# Method in brief: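 ATP-based luminescent viability (ATPlite) after 48 h drug treatment at 37 °C, 5% CO2, across 57.5 uM–0.977 nM in 1:3 steps. Cells seeded at 1,000 per well 16 h beforehand; IC50 values computed, HEK 293T as selectivity control.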
# On the % scale 0 is the no-effect control and ±100 the full control effect; potency means the concentration at half of the fitted maximal effect.
Structure (SMILES),Potency,"activity change, negative = viability loss"
CCN1CCN(Cc2ccc(-c3cc4c(NC(C)c5ccccc5)ncnc4[nH]3)cc2)CC1 (stereo not drawn),27.3 µM (active),
CCN(CC)CCNC(=O)c1c(C)[nH]c(/C=C2\C(=O)Nc3ccc(F)cc32)c1C,22.4 µM (active),
CC(=O)NCC(=O)N1C2CCC1c1cc(Nc3ncc(C(F)(F)F)c(NC4CCC4)n3)ccc12 (stereo not drawn),,-7.17%
O=C(O)c1ccc(Nc2ncc3c(n2)-c2ccc(Cl)cc2C(c2c(F)cccc2F)=NC3)cc1,,-8.05%
Cc1cc(CN2CCN(c3c(Br)cnc4nc(-c5ccc(N6CCN(C)CC6)cc5)[nH]c34)CC2)no1,24.3 µM (active),
CN1CCN(Cc2ccc(NC(=O)Nc3ccc(Oc4cc(NC(=O)C5CC5)ncn4)cc3)cc2C(F)(F)F)CC1,7.69 µM (active),
Cc1cnc(Nc2ccc(OCCN3CCCC3)cc2)nc1Nc1cccc(S(=O)(=O)NC(C)(C)C)c1,,-25.9%
Cn1c(=O)c(-c2c(Cl)cccc2Cl)cc2cnc(Nc3cccc(C(=O)O)c3)nc21,5.44 µM (active),
N=C(N)c1ccc(OCCCCCOc2ccc(C(=N)N)cc2)cc1,,-15.8%
CN1CCN(c2cccc(Nc3nc4c(-c5ccc(S(C)(=O)=O)cc5)cccn4n3)c2)CC1,,-10.2%
Nc1ccccc1NC(=O)c1ccc(CNc2nccc(-c3cccnc3)n2)cc1,3.06 µM (active),
CN(C)c1ccc(-c2nc3ncc(Cl)c(N4CCN(CC(=O)Nc5nccs5)CC4)c3[nH]2)cc1,,-12.9% [at 19.5 µM]
CC1=C(CO)C(=O)O[C@@H]([C@@H](C)[C@H]2CC[C@H]3[C@@H]4C[C@H]5O[C@]56[C@@H](O)C=CC(=O)[C@]6(C)[C@H]4CC[C@]23C)C1,2.11 µM (active),
CCCCN(CCCC)C(=O)CN1C[C@H](c2ccc3c(c2)OCO3)[C@@H](C(=O)O)[C@@H]1c1ccc(OC)cc1,,-1.91%
CC(=O)Nc1cccc(-n2c(=O)n(C3CC3)c(=O)c3c(Nc4ccc(I)cc4F)n(C)c(=O)c(C)c32)c1,,-5.55%
O=C1N(c2ccccc2)c2ccccc2C1(Cc1ccncc1)Cc1ccncc1,,6.9%
Cc1csc(NC(=O)c2sc3nc4c(c(C(F)(F)F)c3c2N)CCC4)n1,1.93 µM (active),

Structure (SMILES),Potency,"activity change, negative = viability loss"
CCCCc1oc2ccc(NS(C)(=O)=O)cc2c1C(=O)c1ccc(OCCCN(CCCC)CCCC)cc1,27.3 µM (active),
NC1(c2ccc(-c3nc4ccn5c(=O)[nH]nc5c4cc3-c3ccccc3)cc2)CCC1,,11%
CCCS(=O)c1ccc2nc(NC(=O)OC)[nH]c2c1 (stereo not drawn),,-5.48%
C[C@@H](Oc1cc(-c2cnn(C3CCNCC3)c2)cnc1N)c1c(Cl)ccc(F)c1Cl,24.3 µM (active),
CC1=C(/C=C/C(C)=C/C=C/C(C)=C/C(=O)Nc2ccc(O)cc2)C(C)(C)CCC1,3.85 µM (active),
O=C(NOC[C@H](O)CO)c1ccc(F)c(F)c1Nc1ccc(I)cc1F,,-1.8%
COc1cc(Nc2c(C#N)cnc3cc(OCCCN4CCN(C)CC4)c(OC)cc23)c(Cl)cc1Cl,27.3 µM (active),
Cc1ccc(C(=O)Nc2ccc(Oc3cc4cnn(C)c4cc3-c3cn[nH]c3)c(F)c2)c(=O)n1-c1ccc(F)cc1,,-14.4%
"Cc1c2oc3c(C)ccc(C(=O)N[C@@H]4C(=O)N[C@H](C(C)C)C(=O)N5CCC[C@H]5C(=O)N(C)CC(=O)N(C)[C@@H](C(C)C)C(=O)O[C@@H]4C)c3nc-2c(C(=O)N[C@@H]2C(=O)N[C@H](C(C)C)C(=O)N3CCC[C@H]3C(=O)N(C)CC(=O)N(C)[C@@H](C(C)C)C(=O)O[C@@H]2C)c(N)c1=O (I: T[dV]P[Sar][NMeV] / II: T[dV]P[Sar][NMeV]; ester I:1-I:C, II:1-II:C; linker I:N-II:N via Actinocin(9to1))",0.385 µM (active),
CN1C(=O)C(Cc2c[nH]c3ccccc23)NC1=S (stereo not drawn),,12.4% [at 19.5 µM]
Cc1cnc(Nc2ccc(CN3CCOCC3)cc2)nc1Nc1cccc(S(=O)(=O)NC(C)(C)C)c1,21.7 µM (active),
CC(C)(C(=O)NCC(F)(F)C(F)(F)F)C(=O)NC1C(=O)Nc2ccccc2-c2ccccc21 (stereo not drawn),,-11%
CCN(CC)CCOc1ccc(/C(=C(\Cl)c2ccccc2)c2ccccc2)cc1,79.4 µM (active),
Cc1ccc(NC(=O)c2ccc(CN3CCN(C)CC3)cc2)cc1Nc1nccc(-c2cccnc2)n1,,-24.7%
COc1c(C)c2c(c(O)c1C/C=C(\C)CCC(=O)O)C(=O)OC2,,-23.6%
COc1ccc(OC)c(-c2nnc3ccc(-c4ccc(OC)c(O[C@@H]5CCOC5)c4)nn23)c1,,-2.95%
